Experimental data: PubChem BioAssay (NCATS)

How the values were obtained:
[1] = qHTS profiling of the MIPE4 collection as inhibitors of Plasmodium falciparum (3D7) proliferation (AID 743344);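 further: scaled between DMSO vehicle wells and 0.29 µM artemisinin as full inhibition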; details: P. falciparum 3D7 in erythrocytes, SYBR Green DNA fluorescence, 72 h; at 28.5 µM unless noted
Method in brief: (§1)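 Parasite DNA was quantified by SYBR Green I fluorescence (ex 485, em 535 nm) after overnight lysis in saponin/Triton buffer at room temperature. Cultures at 0.3% parasitemia and 2.5% hematocrit were first exposed to compound for 72 h at 37 C; signals were normalised to artemisinin (0.29 uM) and vehicle wells.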

[2] = qHTS profiling of the MIPE4 collection as inhibitors of Plasmodium falciparum (DD2) proliferation (AID 743345); details: P. falciparum Dd2 in erythrocytes, SYBR Green DNA, 72 h; at 28.5 µM unless noted
Method in brief: as §1

| Structure (SMILES) | parasite growth, % of DMSO control [1] [%] | parasite growth remaining, % of DMSO control (lower = more inhibition) [2] [%] |
| --- | --- | --- |
| CC[C@@]1(O)C[C@H](O[C@H]2C[C@H](N(C)C)[C@H](O[C@H]3C[C@H](O)[C@H](O[C@H]4CCC(=O)[C@H](C)O4)[C@H](C)O3)[C@H](C)O2)c2c(cc3c(c2O)C(=O)c2c(O)cccc2C3=O)[C@@H]1C(=O)OC | 3.31 | 4.79 |
| CC(C)(Cc1ccc2ccccc2c1)NC[C@@H](O)COc1cccc(Cl)c1C#N | 89.9 | 98.5 |
| CC(=Cc1ccccc1)C=C1SC(=S)N(CC(=O)O)C1=O | 92.1 | 102 |
| O=C1NC(=O)C(=Cc2ccc3c(c2)OC(F)(F)O3)S1 | 86.7 | 95.4 |
| O=c1c(-c2ccc(O)cc2)coc2cc(O[C@@H]3O[C@H](CO)[C@H](O)[C@H](O)[C@H]3O)ccc12 | 91.8 | 97.7 |
| O=C(NOCC(O)CO)c1cc(Br)c(F)c(F)c1Nc1ccc(I)cc1F (stereo unspecified) | 89.4 | 87.4 |
| CC(=O)OC1C(C)OC(Oc2c(-c3ccc(O)cc3)oc3cc(O)cc(O)c3c2=O)C(O)C1OC(C)=O (stereo unspecified) | 11.3 | 72.5 |
| CS(=O)(=O)N(Cc1ccco1)CC(O)Cn1c2ccccc2c2ccccc21 (stereo unspecified) | 34.3 | 12.4 |
| O=C(O)c1ccc(-c2c[nH]c3ncc(-c4ccccc4)cc23)cc1C1CCCC1 | 5.48 | 8.18 |
| O=C(O)C=Cc1ccc(O)c(O)c1 | 53.1 | 82.5 |
| CCCCCCCCCCCC1=C(O)C(=O)C=C(O)C1=O | 54.7 | 63.9 |
| O=C1c2c(O)cc(O)cc2O[C@H](c2cc(O)c(O)c(O)c2)[C@H]1O | 85.4 | 85.1 |
| COc1ccc2c(Oc3ccc(NC(=O)c4c(C)n(CC(C)(C)O)n(-c5ccccc5)c4=O)nc3)ccnc2c1 | 9.27 | 18.1 |
